Test results published in ChEMBL document CHEMBL3988442, “University of Dundee, Small-Polar-MMV Screening Library” (2021).
The whole screen tested about 48,000 compounds, of which about 13,000 (27%) showed an effect of 50% or more. Some of the results follow.

system: Wolbachia pipientis; experiment: Anti-Wolbachia Cell-Based Screen; type: functional; set-up: scale not given: in the data most compounds retested in dose-response had high values; conditions: 5 µM

SMILES	Percent Effect [%]
Cc1cc(NC2CC3(CCN(Cc4cscn4)C3)C2)ncn1 (stereo not drawn)	115
O=C(O)C(F)(F)F.c1cnc(N2CCCC3(COCCN(CC4CC4)C3)C2)nc1 (stereo not drawn)	-4.915
CC(Cc1ccccc1Br)NC(=O)CCS(C)(=O)=O (stereo not drawn)	11.71
O=C(NCCc1ccncc1)[C@H]1CC[C@@H]2[C@@H](CCN2C2CCC2)O1	-5.975
CCc1nc(CC(=O)N2CCCC2CN2CCCC2)cs1 (stereo not drawn)	-9.906
CN(C[C@@H]1CCC[C@@H]2CN(Cc3cccnc3)C[C@@H]21)C1CC1.O=C(O)C(F)(F)F.O=C(O)C(F)(F)F	2.908
Cc1cc(CN2CCN3C[C@H](c4ccccc4)[C@@H](CO)[C@H]3C2)on1	124.7
COCCN1CCC2(COCc3c(C)nc(N(C)C)nc32)C1 (stereo not drawn)	5.948
O=S1(=O)NCC2(CCN(Cc3ccc(Cl)s3)C2)Oc2ncccc21 (stereo not drawn)	120.8
FC1(F)CCNCC12CCN(c1ncccn1)C2 (stereo not drawn)	-1.09
O=C(O)C(F)(F)F.c1cnc(NC[C@@H]2CCC[C@@H]3CN(Cc4cccnc4)C[C@@H]32)nc1	-1.894
CC(Cc1c(F)cccc1F)NC(=O)CSCC(N)=O (stereo not drawn)	-4.817
COc1nc(N2CCNCC2)ncc1Br	-8.9
CNC(=O)[C@H]1C[C@@H]2CN(Cc3cccnc3OC)C[C@@H]2N1C(C)=O.O=C(O)C(F)(F)F.O=C(O)C(F)(F)F	92.23
O=C(O)C(F)(F)F.O=C(O)C(F)(F)F.c1ccc(OC[C@]23COC[C@H]2CN(C2CCOCC2)C3)nc1	115.9
CCOC(=O)[C@@H]1[C@@H](c2ccccc2)CN2CCN(C(=O)C3CC3)C[C@H]12	90.7
CC(=O)c1cc(C(=O)N2CC[C@@H]3CC[C@H](C2)N3C)c(=O)[nH]c1C	-5.325
Cc1ccc(N2C[C@@H]3CN(Cc4ccoc4)CCO[C@@H]3C2)nn1.O=C(O)C(F)(F)F.O=C(O)C(F)(F)F	-36.31
CC(C)CCN1CCC2(CNS(=O)(=O)c3cccnc3O2)C1 (stereo not drawn)	113.8
CC[C@H]1CN2CC[C@H]1C[C@@H]2CNC(=O)NC1CCCCC1	-4.604
CN1CCO[C@H]2CN(C(=O)c3ccncc3F)C[C@H]21.O=C(O)C(F)(F)F	-9.265
Cc1nc(N(C)C)nc2c1COCC21CCN(CC2CC2)C1.O=C(O)C(F)(F)F (stereo not drawn)	103
COCCN1C[C@H]2CCC[C@@H](CNc3ncccn3)[C@H]2C1.O=C(O)C(F)(F)F.O=C(O)C(F)(F)F	1.407
O=C1NCC2(CCCN(Cc3ccncc3)C2)Oc2ccccc21 (stereo not drawn)	106

SMILES	Percent Effect [%]
CNC(=O)[C@@]12CCCN(c3ncccn3)[C@@H]1CN(C)C2.O=C(O)C(F)(F)F	-0.06284
Cc1n[nH]c2c1C(c1ccsc1)SCC(=O)N2 (stereo not drawn)	0.06284
O=C1OCCC1N1CCN(C(=O)Cc2c[nH]c3ccccc23)CC1 (stereo not drawn)	5.817
CN1CCN2C(=O)N(c3ccccc3)C[C@H]2C1	3.165
O=C(Nc1ccccc1)[C@H]1CN2CC[C@H]1C[C@@H]2Cn1cc(CCO)nn1	-5.907
Cc1noc(C)c1CN1C(=O)[C@H]2CC[C@@H]1CN(Cc1cscn1)C2	-52.5
O=C(COc1ccc(F)cc1)N1CCCSCC1CN1CCOCC1 (stereo not drawn)	-0.3394
CCN1CCc2c(CNC(=O)c3nccn3C)cncc2C1.Cl.Cl.Cl	11.07
Cc1cc(CN2C[C@H]3CCC[C@@]3(COCc3csc(C)n3)C2)no1.O=C(O)C(F)(F)F	6.371
Cc1ccc(NC(=O)CNC(C)Cc2ccsc2)cc1F (stereo not drawn)	8.644
Cc1cccnc1CC(C)NC1CCSCC1 (stereo not drawn)	-10.51
CCCN1CCN(C(=O)Cc2cccnc2)[C@H]2CS(=O)(=O)C[C@H]21	0.3719
O=C(O)C(F)(F)F.O=C(O)[C@]12CCCN(C3CCOC3)C[C@H]1CN(c1ncccn1)C2 (stereo partly drawn)	103.8
CC(C)(C)c1cn(C[C@H]2CC3CCN2C[C@@H]3C(=O)N2CCOCC2)nn1 (stereo partly drawn)	-7.534
O=C(O)C(F)(F)F.O=C(O)C(F)(F)F.c1cnc2c(c1)CN(C1CCOC1)CCN2CC1CC1 (stereo not drawn)	-0.9537
COCC(=O)N1C[C@@H]2OCCN(Cc3c(C)noc3C)[C@@H]2C1	-12.28
Fc1cccnc1O[C@@H]1CC[C@H]2[C@H]1OCCN2Cc1nccs1.O=C(O)C(F)(F)F.O=C(O)C(F)(F)F	0.8031
Cl.Cl.c1cnc(NCc2cncc3c2CCN(CC2CC2)C3)nc1	93.82
O=C1CSC(c2ccncc2)c2c[nH]nc2N1 (stereo not drawn)	107.2
Cc1nn(C)c2ncc(S(=O)(=O)N3CCN4CCCC4C3)cc12 (stereo not drawn)	-0.5952
Cl.O=C(C1CC1)N1CC2(CCNCC2)C1	-2.925
CN1C(Cn2cccn2)C[C@@H]2CN(Cc3ccccn3)CC[C@@H]21.O=C(O)C(F)(F)F.O=C(O)C(F)(F)F.O=C(O)C(F)(F)F.O=C(O)C(F)(F)F (stereo partly drawn)	100.1
CN1C[C@H]2N(c3ncccn3)CCC[C@@]2(C(=O)NCC2CC2)C1.O=C(O)C(F)(F)F	104.5
O=C(O)C(F)(F)F.O=C(O)C(F)(F)F.c1cnc(N2CCO[C@H]3CN(Cc4ccsc4)C[C@H]32)nc1	14.83

SMILES	Percent Effect [%]
O=C(O)C(F)(F)F.O=C(O)C(F)(F)F.O=C1CC2(CCN(Cc3ccncc3)C2)CN1c1cccc(F)c1 (stereo not drawn)	10.56
O=C(O)C(F)(F)F.O=C(O)C(F)(F)F.O=C1NCC[C@]12CN(Cc1cccnc1)C[C@H]2c1ccccc1	-5.552
CN(C)C(=O)c1ccc(-c2cccc3c2CCNC3)cc1	85.47
Cc1ccccc1CNC(Cn1cncn1)c1ccccc1 (stereo not drawn)	16.93
CN1CCc2nc3c(c(N)c2C1)CCCN3C	105.5
CN1CCN2C[C@@H](CO)[C@H](c3ccccc3)[C@H]2C1	108.7
COc1ncccc1CN1C[C@H]2CCN(C(C)C)C[C@H]2C1.O=C(O)C(F)(F)F.O=C(O)C(F)(F)F	108.8
CCn1cc(C2=CCN(CCCOc3ccccc3)CC2)cn1	20.1
O=C(O)C(F)(F)F.O=C(O)C(F)(F)F.c1cncc(OC[C@]23COC[C@H]2CN(Cc2cccs2)C3)c1	-9.167
O=C(O)C(F)(F)F.O=C(O)C(F)(F)F.c1cncc(CO[C@H]2CN(Cc3ccco3)[C@@H]3COC[C@H]23)c1	97.44
CC(C)N1[C@H](Cn2cncn2)C[C@@H]2CN(c3ncccn3)CC[C@@H]21.O=C(O)C(F)(F)F	2.319
Cc1nc(O)cc(CNC(=O)CC[C@@H]2CCCN3CCCC[C@H]23)n1	-12.46
OC[C@H]1CN2CCN(c3ccccn3)C[C@@H]2[C@@H]1c1ccccc1	97.55
Cc1nc(CN2CCC3(C2)CN(C(=O)c2conc2C)C3)cs1	97.08
Cl.O=C(C1CC1)N1CCOC2(CCNCC2)C1	99.53
COc1cccc(CC(C)NC(=O)NCCc2cccnc2)c1 (stereo not drawn)	-9.147
CCN1CCC2(CC1)CN(CCO)c1ccccc12	-10.11
Cc1n[nH]c2c1C(c1ccc(O)c(Cl)c1)SCC(=O)N2 (stereo not drawn)	5.211
CC1=NOC2(CCN(Cc3c[nH]c4ccccc34)CC2)C1	112.6
O=C(O)C(F)(F)F.O=C(O)C(F)(F)F.c1ccc(CO[C@H]2CC[C@H]3[C@H]2OCCN3Cc2nccs2)nc1	-10.71
CC(C)N(C)Cc1cncc2c1CCN(CC1CC1)C2.Cl.Cl.Cl	102.9
Cc1nnsc1CN1C[C@H]2CC[C@@H]1CN(Cc1ccccn1)C2	-5.416
O=C(COc1ccccc1)N1C[C@@H](O)[C@H](N2CCCC2)C1.O=CO	3.295
Cl.O=C(C1CCCCC1)N1CC2(CCNCC2)C1	-23.98

SMILES	Percent Effect [%]
Cc1cc(CN2C[C@@H]3CCCO[C@@H]3[C@H](Nc3ccccn3)C2)no1.O=C(O)C(F)(F)F.O=C(O)C(F)(F)F	7.146
CC(C)NC1CC2(CCNCC2)c2cc(F)ccc21.Cl.Cl (stereo not drawn)	1.689
Cc1cccc(CO[C@@H]2CC[C@H]3[C@H]2OCCN3Cc2nccs2)n1.O=C(O)C(F)(F)F.O=C(O)C(F)(F)F	-8.72
CC1CN(CCc2ccncc2)CCO1 (stereo not drawn)	124.6
O=C1[C@@H]2CCN(CC3CC3)C[C@@H]2OCCN1c1cccnc1	-19.89
Cc1ccccc1C1(CN)CCOCC1	1.37
COc1ccc(CC(=O)N2CCN(Cc3ccco3)C[C@@H]2C)cc1OC	120.6
Cn1cnc(S(=O)(=O)N2C[C@H]3CN(Cc4cccnc4)C[C@H]3C2)c1.O=C(O)C(F)(F)F.O=C(O)C(F)(F)F.O=C(O)C(F)(F)F	-11.02
NC1(c2nc(-c3ccccc3)cc(=O)[nH]2)CCCCC1	-11.2
Cn1nc(-c2cccs2)cc1[C@H]1CN2CC[C@H]1C[C@@H]2CN	-6.528
O=C(C1CC1)N1CCc2c(ncnc2N2CCN3CCCC3C2)C1 (stereo not drawn)	16.5
COc1ncccc1CN1C[C@@H]2OCCN(CCN(C)C)[C@@H]2C1.O=C(O)C(F)(F)F.O=C(O)C(F)(F)F.O=C(O)C(F)(F)F	17.28
Cc1nc(C2(NCc3ccc(C#N)cc3F)CCCCC2)no1	2.337
Cc1noc(C)c1CNCc1ccccc1N(C)C1CCN(C)CC1	3.422
CC(C)c1cc(N2CCC3(CC2)CN(C)CCN3C)ncn1	-0.4054
CN1Cc2ccccc2NC(=O)C12CCNC2 (stereo not drawn)	111
CC(C)c1cc(N2CCC3(CCN(C)C3)C2)ncn1 (stereo not drawn)	-5.942
Cc1cc(C)c(CNc2ncnc3ccccc23)c(=O)[nH]1	14.2
CN(C[C@H]1CN2CC[C@H]1C[C@@H]2CNC(=O)c1ccco1)c1ccccc1	-3.253
Cc1cnn(CC(C)NCC(=O)NC2CCOCC2)c1 (stereo not drawn)	1.556
COc1ccccc1OCC(=O)N1CCN(Cc2noc(C)n2)CC1	5.502
